PrPC surface inh: reduces human prion protein on the cell surface | P04156 | cell surface PrPC, TR-FRET read-out | inhibition, % at 13.8 µM | actives 0.43% (n = 370,000); in the data active = inhibition above about 24%; also: 0% = median of the test wells and 100% = reference compound wells
3CLpro inhibitor: SARS-CoV 3CLpro protease inhibition. P0C6X7. recombinant SARS-CoV 3CLpro, quenched FRET peptide cleavage. inhibition, % at 6 µM. actives 0.14% (n = 290,000); in the data active = inhibition above about 12%
PrP UTR inh: inhibition of PrP 5' UTR reporter expression; cell-based PrP 5' UTR mRNA reporter, plate reader; inhibition, % (concentration not given with the values); actives 0.35% (n = 340,000); in the data active = inhibition above about 52%; also: 0 = median of the neutral control wells
CCHF vOTU inh: blocks the CCHF virus ovarian tumor domain protease | CCHFV vOTU protease, Pep-AMC fluorescence | inhibition, % at 11.5 µM | actives 0.55% (n = 370,000) | AID 651958; in the data active = inhibition above about 30%; also: 0% = vehicle wells with enzyme and 100% = no enzyme wells
PrP 5UTR single: prion 5' UTR mRNA inhibition, cherry-pick retest; shares compounds with PrP UTR inh; cell-based prion protein 5' UTR reporter, plate reader; inhibition, % at 2.5 µM; actives 48% (n = 1,100); in the data active = inhibition above about 54%; inconclusive = no clear call, values can overlap the other calls
* = called active by the depositor; u = inconclusive; x = no result given. Hits are enriched below; roughly 1.3% of the tested compounds scored in any of these assays.

SMILES	PrPC surface inh	3CLpro inhibitor	PrP UTR inh	CCHF vOTU inh	PrP 5UTR single
COc1cccc(S(=O)(=O)Nc2ccc3c(c2)OCCO3)c1	10	-3	7	14	x
CN(C)CCCNC(=O)CC(c1ccccc1)c1ccccc1O (stereo unspecified)	-6	-1	71*	9	-18
O=c1cc(Nc2cccc(Br)c2)[nH]c(=O)[nH]1	5	-1	-13	-7	x
CCc1nc2ccc(C(=O)N(CC)CCN(C)C)cn2c1N(C)CCCc1ccccc1	-8	x	x	-17	x
Cc1nn(C(C)(C)C)c(C)c1/C=N/OC(=O)Nc1ccc(Cl)cc1	11	-5	94*	-3	93*
CC(C)c1cccc(-c2ccc3c(c2)S(=O)(=O)c2cccc(C(=O)NC4CCCC4)c2C3=O)c1	-9	x	-3	11	x
Cc1ccc(C)c(Oc2coc3cc(O)ccc3c2=O)c1	3	-1	-35	-57	x
COc1ccc(NC(=O)NNC(=O)COc2ccc3ccccc3c2)cc1OC	-7	-3	13	15	x
COc1ccc(S(=O)(=O)NCC(c2cccnc2)N2CCN(c3ccc(F)cc3)CC2)cc1C (stereo unspecified)	0	0	52*	-2	-2
CCOP(=O)(OCC)c1nc(-c2cccc3ccccc23)oc1N1CCCCC1	2	4	72*	-301	1
c1nc(CCO[C@H]2CCCCO2)cc2cc3c(cc12)OCO3	4	x	63*	6	36
COC(=O)C1C(O)=C(C=Nc2ccc3ccccc3c2)C(=O)CC1(C)C (stereo unspecified)	5	-6	80*	-1	9
CSc1ccccc1NC(=O)C(C)N(C)CC(=O)N1CCN(Cc2ccccc2)CC1 (stereo unspecified)	0	x	74*	8	-10
Clc1ccccc1/C=C/c1nc(-c2ccccn2)no1	4	1	55*	-2	61*
O=C(CN1C(=O)C(=O)N(C2CCCC2)C1=O)Nc1ccc(N2CCOCC2)cc1	7	-4	-5	13	x
COC(=O)c1c(NC(=S)Nc2cc(OC)c(Cl)cc2OC)sc2c1CCCCC2	1	-1	-15	19	x
CCN1CCN(Cc2ccc(NC(=O)c3ccc(C)c(NC(=O)c4cncc(-c5cccs5)c4)c3)cc2C(F)(F)F)CC1	x	x	61*	x	86*
CC1CCCC(NC(=O)CCCn2ncn3c(cc4occc43)c2=O)C1C (stereo unspecified)	-3	0	-19	-1	x
Clc1cccc(-c2ccc(CNCc3ccccn3)o2)c1	-1	-3	-14	-5	x
COc1ccc(S(=O)(=O)n2nc(C)c(S(=O)(=O)N3CCOCC3)c2C)cc1OC	x	2	x	x	x
COc1ccc([C@H]2N[C@]3(CCCN(Cc4cccn4C)C3=O)[C@H]3C(=O)N(C)C(=O)[C@@H]23)cc1	-9	x	x	-10	x
Cc1ccc2nc(SC(C)C(=O)N3CCCCC3)[nH]c2c1 (stereo unspecified)	9	-1	66*	-2	5
CCOC(=O)C1(Cc2ccccc2)CCCCCC1=O (stereo unspecified)	-1	x	55*	1	1
CC(NS(=O)(=O)/C=C/c1ccccc1)C(=O)NCCc1ccc(S(N)(=O)=O)cc1 (stereo unspecified)	-4	-1	-18	-1	x
CCOC(=O)C1(Cc2ccccc2)CCCN(Cc2ccc(OCC)c(CO)c2)C1 (stereo unspecified)	4	-3	52*	9	5
SMILES	PrPC surface inh	3CLpro inhibitor	PrP UTR inh	CCHF vOTU inh	PrP 5UTR single
Cc1cc(C(=O)N2CC=C(c3ccccc3)CC2)c2ccccc2n1	19	x	52*	4	74*
Cc1ccc2nc(-c3ccccc3)cn2c1	3	-3	87*	5	85*
Cc1ccc(C)c(C(C)NC(=O)C2CCCC2)c1 (stereo unspecified)	3	0	-17	12	x
Cc1ccc(-n2c(N)c(C(=O)N3CCOCC3)sc2=S)cc1	-4	4	x	5	x
COc1ccc2c(c1OC)c(=O)n1c3ccc(OC(C)C(=O)NCCCN4CCOCC4)cc3c3ccnc2c31 (stereo unspecified)	x	-4	54*	x	8
Cn1c2ccccc2c(=O)c2cc(C#CC3(O)CCCCC3)ccc21	-3	-6	65*	-26	34
O=C(CN1C(=O)c2ccccc2S1(=O)=O)c1ccc(OC(F)F)cc1	x	3	67*	x	64*
Cc1nnc(SCc2ccccc2CSc2nnc(C)s2)s1	-2	-1	60*	-3	14
C/C(=N\NC(=O)CSc1nnc(C)s1)c1ccc(O)cc1	10	5	-13	-1	x
Cc1ccc2nc(N(CCN(C)C)C(=O)/C=C/c3cccs3)sc2c1	7	-5	10	20	x
O=C(O)CCn1cc(C=C2C(=O)NC(=S)NC2=O)c(-c2ccccc2)n1	-1	0	74*	14	0
CC(=O)Nc1ccc(N=Cc2ccc(OCc3ccccc3)cc2)cc1	3	-1	-37	22	x
CCN(CC)c1ccc(C(=C2C=CC(=[N+](CC)CC)C=C2)c2ccc(N(CC)CC)cc2)cc1	-143	x	52*	26	u
O=C1NC(=S)N/C1=C/C=C/c1ccccc1	0	3	-22	-10	x
N#CC1(Nc2ccc(S(N)(=O)=O)cc2)CCCC1	9	x	74*	16	-13
C(=C\c1ccc2ccccc2n1)/c1ccccc1	-9	4	58*	-3	25
O=C(c1cnn2ccccc12)N1CCCc2ccccc21	5	-5	60*	-7	32
Cc1cnc(NC(=O)COc2ccccc2Cl)s1	-3	3	63*	1	u
CC(C)OC(=O)COc1cc(O)c2c(=O)cc(-c3ccccc3)oc2c1	1	4	2	-3	x
CC(C)(C)NC(=O)C1c2ccccc2Oc2ccccc21	-6	-1	-8	9	x
Clc1ccc(-n2ncc3c(N4CCCCCC4)ncnc32)cc1	-10	3	79*	-3	70*
CCN(C(=O)c1cc2cc(OC)ccc2oc1=O)c1ccccc1	-1	-5	67*	-1	u
CC(=O)c1ccc(-c2cccs2)s1	-9	-3	69*	-364	-28
O=C(O)c1ccc(Cl)c(NCc2cccnc2)c1	-3	4	-12	-8	x
N#CC1(Nc2ccc(-c3ccc(NC4(C#N)CCCC4)cc3)cc2)CCCC1	1	x	-27	-10	x
Cc1cc2nc(/C=C/c3cccnc3)[nH]c2cc1C	-1	3	66*	-347	84*
O=C(/C=C/c1ccccc1)NC(NC(=S)Nc1cccc(O)c1)C(Cl)(Cl)Cl (stereo unspecified)	11	5	-16	-6	x
O=C(NCc1ccccn1)c1ccc(Cn2c(=S)[nH]c3ccccc3c2=O)cc1	-1	7	-7	-6	x
O=S(=O)(Nc1ccc(Cc2ccncc2)cc1)c1ccc(Br)s1	20	-3	-10	0	x
Cc1c(C)c2c(C)nn(-c3ccccc3)c2[nH]c1=O	0	1	-16	-3	x

Bioassay records deposited in PubChem BioAssay by several laboratories.
